# Measured values as given in PubChem BioAssay (NCATS).
# Unmarked numbers belong to inactive results. Inconclusive results are not listed. Where a call stands in place of a potency, no number is given. Calls of active or inactive are those of the source. Unless noted, calls follow the shape of the dose curve; as a rule, active = well fitted curve in the direction sought with a large enough effect; inconclusive = small, poorly fitted or top-dose-only effect, or another doubt; inactive = no such curve, though single readings can be large; an effect the other way counts as inactive or inconclusive.
# Experiments:
# [1] = qHTS for differential inhibitors of proliferation of Plasmodium falciparum line 7G8 (AID 1815);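 also: potency is read from the fitted curve at half-maximal effect; parasite growth measured after three days of incubation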
# [2] = qHTS for differential inhibitors of proliferation of Plasmodium falciparum line GB4 (AID 1816); conditions: Potency: Plasmodium falciparum GB4 proliferation inhibition;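 also: potency is read from the fitted curve at half-maximal effect; parasite growth measured after 72 h incubation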
# [3] = qHTS for differential inhibitors of proliferation of Plasmodium falciparum line 3D7 (AID 1876); also: potency is read from the fitted curve at half-maximal effect
# [4] = qHTS for differential inhibitors of proliferation of Plasmodium falciparum line D10 (AID 1877);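 also: potency is read from the fitted curve at half-maximal effect; parasites grown with compound for 72 h before DNA staining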
# [5] = qHTS for differential inhibitors of proliferation of Plasmodium falciparum line W2 (AID 1883); conditions: Potency: Plasmodium falciparum W2 proliferation inhibition;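 also: potency is read from the fitted curve at half-maximal effect; parasites grown with compound for 72 h before lysis and staining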
# [6] = qHTS for differential inhibitors of proliferation of Plasmodium falciparum line HB3 (AID 1886); conditions: Potency: Plasmodium falciparum HB3 proliferation inhibition;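 also: potency is read from the fitted curve at half-maximal effect; parasites grown with compound for 72 h before SYBR Green readout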
# [7] = biological target: Ferritin light chain (Equus caballus) (UniProt P02791); experiment: qHTS Validation Assay for Identification of Novel General Anesthetics (AID 2323); also: series mostly up to about 77 µM
# How it was run: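 Apoferritin from horse spleen (10 uM) was mixed with 1-aminoanthracene at 50% saturation in PBS, then compounds were added. After 10 min at room temperature, fluorescence was read (ex 380 nm, em 535 nm) and normalized to free-probe and complex controls.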
# [8] = biological target: ATP-dependent DNA helicase Q1 (Homo sapiens) (UniProt P46063); experiment: qHTS Validation Assay for Inhibitors of RecQ-Like Dna Helicase 1 (RECQ1) (AID 2353)
# How it was run: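 50 nM RECQ1T1 preincubated 15 min with compound in Tris pH 8.0 buffer with MgCl2, DTT, Tween-20 and 2.5 ug/ml poly(dI-dC); started with 200 nM TAMRA/BHQ-2 forked duplex and 2 mM ATP. Unwinding read as fluorescence (525/598 nm), two reads 2 h apart.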
# [9] = Validation screen for small molecules that induce DNA re-replication in MCF 10A normal breast cells (AID 463097); also: nearly all actives have a fitted effect of over 60% in size
# How it was run: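 DNA re-replication was detected as a rise in nuclei with elevated Hoechst fluorescence after a 48 hr compound exposure of MCF 10A cells at 37 C.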
# [10] = Quantitative high throughput screen for delayed death inhibitors of the malarial parasite plastid, 96 hour incubation (AID 488745); also: potency is read from the fitted curve at half-maximal effect; nearly all actives have a fitted effect of over 70% in size
# How it was run: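 P. falciparum carrying an integrated firefly luciferase reporter, grown in erythrocytes (2% hematocrit, 0.1% parasitemia final) in RPMI 1640/0.5% Albumax, was exposed to compound for 96 h (two generations) at 37 C, 5% CO2. Luminescence decrease indicated growth inhibition.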
# [11] = Quantitative high throughput screen for delayed death inhibitors of the malarial parasite plastid, 48 hour incubation (AID 488752); also: potency is read from the fitted curve at half-maximal effect; nearly all actives have a fitted effect of over 65% in size
# How it was run: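 Erythrocytes infected with P. falciparum carrying an integrated firefly luciferase reporter (2% hematocrit, 0.1% parasitemia final) were exposed to compounds in RPMI 1640/0.5% Albumax for 48 h at 37 C, 5% CO2. Growth inhibition was scored as reduced luminescence.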
# [12] = biological target: M-phase phosphoprotein 8 (Homo sapiens) (UniProt Q99549); experiment: qHTS Validation Assay for Inhibitors for MPP8 Chromodomain Interactions with Methylated Histone Tails (AID 488949);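 also: AlphaScreen signal from MPP8 chromodomain bound to biotinylated H3K9me3 peptide; top concentration of the series differs between compounds; nearly all actives have a fitted effect of over 55% in size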
# How it was run: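 Disruption of the preformed MPP8–trimethyl-H3K9 peptide complex (both 50 nM, 30 min, RT) is measured after 30 min compound exposure, using AlphaScreen proximity beads; aurintricarboxylic acid titration serves as plate control.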
# [13] = biological target: Transient receptor potential cation channel subfamily V member 1 (Homo sapiens) (UniProt Q8NER1); experiment: HTS Assay for Compounds that Act as Enhancers of the Vanilloid Receptor 1 (AID 488979)
# How it was run: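 TRPV1-expressing cells loaded with Fluo-8 calcium dye; compounds added and calcium influx read kinetically for 3 min (agonist phase), then capsaicin at EC20 added and read 2 min more for enhancement. Fluorescence ex 480/em 520 nm.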
# [14] = biological target: Thyrotropin receptor (Homo sapiens) (UniProt P16473); experiment: qHTS Assay for Antagonists of the Thyroid Stimulating Hormone Receptor (AID 488980); also: series mostly up to about 58 µM
# How it was run: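 Cells expressing human TSHR (HEK293) are dispensed in HBSS/HEPES containing 70 uM RO 20-1724, compound is added, then TSH at EC80 (4 nM final). Antibody in lysis buffer follows, 30 minutes at room temperature before HTRF detection.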
# [15] = biological target: Thyrotropin-releasing hormone receptor (Homo sapiens) (UniProt P34981); experiment: qHTS for Small Molecule Agonists and Allosteric Enhancers of Human TRH Receptor: Validation Screen for Agonists (AID 493127;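 active = calcium activation more than 3 SD above the typical response in the agonist read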;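 also: intracellular calcium rise by fluo-8 fluorescence before TRH EC20 addition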); conditions: TRH receptor agonist cell assay; at 2 µM; hits give high values
# How it was run: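 TRHR-expressing cells were plated overnight in serum-containing medium, then loaded with fluo-8 calcium dye at room temperature for 30 min–1.5 h. After a 10 s baseline, compound was pin-transferred and calcium fluorescence (ex 480/em 530) read kinetically for agonist response.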
# [16] = biological target: Galactokinase (Homo sapiens) (UniProt P51570); experiment: qHTS Validation Assay for Inhibitors of Human Galactokinase (GALK) (AID 493189)
# How it was run: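 Compounds were pin-transferred into ATP buffer, then GALK-galactose mix was added (final 5 nM enzyme, 100 uM galactose, 35 uM ATP). After 1 h at room temperature, remaining ATP was measured luminescently.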
# [17] = Validation screen for small molecules that induce DNA re-replication in SW480 colon adenocarcinoma cells (AID 504364)
# How it was run: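 SW480 cells seeded at 250 per well were exposed to compound or DMSO for 48 hr at 37 C, 5% CO2, then stained with Hoechst for 40 min. DNA content per nucleus was imaged (405 nm ex, 500-530 nm em).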
# [18] = biological target: DNA dC->dU-editing enzyme APOBEC-3G (Homo sapiens) (UniProt Q9HC16); experiment: qHTS for inhibitors of Vif-A3G interactions: Validation (AID 588379)
# How it was run: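 HeLa cells stably expressing Vif and A3G-eYFP, 700 cells/well, incubated overnight at 37 deg C, then exposed to compound overnight at 37 deg C. Inhibition of Vif-mediated degradation read as increased yellow fluorescence (Ex 488/Em 500-530) by laser-scanning cytometry.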
# [19] = biological target: Voltage-gated inwardly rectifying potassium channel KCNH2 (Homo sapiens) (UniProt Q12809); experiment: qHTS Assay for Small Molecule Inhibitors of the Human hERG Channel Activity (AID 588834);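 also: top concentration of the series differs between compounds; lower thallium flux fluorescence means stronger hERG block; nearly all actives have a fitted effect of over 50% in size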
# How it was run: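 Measured: FluxOR fluorescence after thallium stimulation in U2OS cells transduced with hERG by baculovirus. Compounds pre-incubated around 10 min; medium Opti-MEM with 2% FCS. AC50 from Hill equation.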
# [20] = system: Zika virus NS2B-NS3 protease; experiment: Primary screen GU AMC qHTS for Zika virus inhibitors (AID 1347154); also: nearly all actives have a fitted effect of over 70% in size
# How it was run: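 Unlinked Zika NS2B hydrophilic domain/NS3 protease domain noncovalent complex (25 nM final) in 10 mM Tris-HCl pH 8.0, 0.01% Tween 20, with AMC peptide substrate. Fluorescence (ex 340, em 450 nm) change over 15 min, room temperature; percent inhibition fitted to 4-parameter Hill equation.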
# [21] = Primary qHTS for small molecule stabilizers of the endoplasmic reticulum resident proteome: Secreted ER Calcium Modulated Protein (SERCaMP) assay (AID 1508630)
# How it was run: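 GLuc-SERCaMP-expressing SH-SY5Y cells, pretreated 16 h with compound, are challenged with thapsigargin to empty ER calcium stores; after 4 h, coelenterazine is added directly to the medium and luminescence is imaged.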
# Sequence of M-phase phosphoprotein 8 (Homo sapiens) (Q99549 whole entry, looked up): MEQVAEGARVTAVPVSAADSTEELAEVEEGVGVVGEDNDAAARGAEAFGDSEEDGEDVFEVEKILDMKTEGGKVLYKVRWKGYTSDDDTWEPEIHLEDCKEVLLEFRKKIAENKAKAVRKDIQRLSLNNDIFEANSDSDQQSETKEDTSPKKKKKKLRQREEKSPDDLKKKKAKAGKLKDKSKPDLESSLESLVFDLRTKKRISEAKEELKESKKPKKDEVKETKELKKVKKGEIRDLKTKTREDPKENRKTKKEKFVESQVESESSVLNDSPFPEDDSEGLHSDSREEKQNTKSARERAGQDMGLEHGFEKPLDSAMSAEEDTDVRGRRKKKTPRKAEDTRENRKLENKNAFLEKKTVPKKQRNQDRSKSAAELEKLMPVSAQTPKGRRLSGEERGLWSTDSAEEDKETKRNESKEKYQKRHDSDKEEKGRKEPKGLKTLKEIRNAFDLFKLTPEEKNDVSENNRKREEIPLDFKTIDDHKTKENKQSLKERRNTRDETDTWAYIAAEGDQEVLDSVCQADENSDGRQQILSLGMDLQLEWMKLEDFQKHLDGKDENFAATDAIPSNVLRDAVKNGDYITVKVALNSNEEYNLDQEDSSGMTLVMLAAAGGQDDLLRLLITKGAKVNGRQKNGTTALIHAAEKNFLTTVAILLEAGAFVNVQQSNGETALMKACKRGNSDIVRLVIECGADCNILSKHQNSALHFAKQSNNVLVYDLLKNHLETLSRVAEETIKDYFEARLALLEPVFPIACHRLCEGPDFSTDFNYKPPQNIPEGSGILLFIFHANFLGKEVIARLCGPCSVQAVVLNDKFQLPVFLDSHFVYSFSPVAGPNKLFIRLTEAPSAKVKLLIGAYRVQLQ
# Sequence of ATP-dependent DNA helicase Q1 (Homo sapiens) (P46063 whole entry, looked up): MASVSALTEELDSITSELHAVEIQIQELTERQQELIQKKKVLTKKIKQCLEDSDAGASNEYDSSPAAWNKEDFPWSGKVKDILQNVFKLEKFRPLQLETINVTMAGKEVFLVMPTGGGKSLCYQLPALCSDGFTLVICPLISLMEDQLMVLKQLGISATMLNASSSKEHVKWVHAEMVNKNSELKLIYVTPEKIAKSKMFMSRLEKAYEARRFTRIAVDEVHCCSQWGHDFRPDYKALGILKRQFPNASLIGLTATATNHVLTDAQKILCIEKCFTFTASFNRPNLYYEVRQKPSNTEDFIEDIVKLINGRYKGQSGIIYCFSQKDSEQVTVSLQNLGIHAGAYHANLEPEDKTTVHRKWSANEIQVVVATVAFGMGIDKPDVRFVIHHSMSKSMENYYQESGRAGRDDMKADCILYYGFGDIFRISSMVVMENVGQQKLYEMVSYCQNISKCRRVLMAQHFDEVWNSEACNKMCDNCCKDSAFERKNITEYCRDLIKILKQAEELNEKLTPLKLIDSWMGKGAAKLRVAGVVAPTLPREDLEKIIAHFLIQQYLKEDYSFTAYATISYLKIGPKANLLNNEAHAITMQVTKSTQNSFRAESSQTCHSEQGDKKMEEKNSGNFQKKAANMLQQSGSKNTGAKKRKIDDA
# Sequence of Thyrotropin-releasing hormone receptor (Homo sapiens) (P34981 whole entry, looked up): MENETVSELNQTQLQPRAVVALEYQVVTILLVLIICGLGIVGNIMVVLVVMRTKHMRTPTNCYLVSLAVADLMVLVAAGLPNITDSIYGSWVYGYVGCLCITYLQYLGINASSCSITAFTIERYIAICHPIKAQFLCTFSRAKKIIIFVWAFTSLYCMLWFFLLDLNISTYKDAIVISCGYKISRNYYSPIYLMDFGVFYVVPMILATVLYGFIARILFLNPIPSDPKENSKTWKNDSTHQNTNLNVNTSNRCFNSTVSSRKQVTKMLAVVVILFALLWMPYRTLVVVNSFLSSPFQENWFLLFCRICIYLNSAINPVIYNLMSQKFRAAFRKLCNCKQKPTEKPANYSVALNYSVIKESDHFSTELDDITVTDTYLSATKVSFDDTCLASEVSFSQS
# Sequence of DNA dC->dU-editing enzyme APOBEC-3G (Homo sapiens) (Q9HC16 whole entry, looked up): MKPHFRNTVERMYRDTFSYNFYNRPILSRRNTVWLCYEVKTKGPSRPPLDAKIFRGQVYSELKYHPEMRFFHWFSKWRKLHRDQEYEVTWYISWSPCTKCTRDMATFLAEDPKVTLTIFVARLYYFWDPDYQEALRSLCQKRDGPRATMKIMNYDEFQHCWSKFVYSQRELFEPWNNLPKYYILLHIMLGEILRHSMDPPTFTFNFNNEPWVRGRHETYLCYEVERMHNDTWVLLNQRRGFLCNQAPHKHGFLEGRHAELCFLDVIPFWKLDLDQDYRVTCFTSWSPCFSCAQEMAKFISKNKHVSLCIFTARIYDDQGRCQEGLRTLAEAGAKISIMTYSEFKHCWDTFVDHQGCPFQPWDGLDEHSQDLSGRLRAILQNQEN
# Sequence of Thyrotropin receptor (Homo sapiens) (P16473 whole entry, looked up): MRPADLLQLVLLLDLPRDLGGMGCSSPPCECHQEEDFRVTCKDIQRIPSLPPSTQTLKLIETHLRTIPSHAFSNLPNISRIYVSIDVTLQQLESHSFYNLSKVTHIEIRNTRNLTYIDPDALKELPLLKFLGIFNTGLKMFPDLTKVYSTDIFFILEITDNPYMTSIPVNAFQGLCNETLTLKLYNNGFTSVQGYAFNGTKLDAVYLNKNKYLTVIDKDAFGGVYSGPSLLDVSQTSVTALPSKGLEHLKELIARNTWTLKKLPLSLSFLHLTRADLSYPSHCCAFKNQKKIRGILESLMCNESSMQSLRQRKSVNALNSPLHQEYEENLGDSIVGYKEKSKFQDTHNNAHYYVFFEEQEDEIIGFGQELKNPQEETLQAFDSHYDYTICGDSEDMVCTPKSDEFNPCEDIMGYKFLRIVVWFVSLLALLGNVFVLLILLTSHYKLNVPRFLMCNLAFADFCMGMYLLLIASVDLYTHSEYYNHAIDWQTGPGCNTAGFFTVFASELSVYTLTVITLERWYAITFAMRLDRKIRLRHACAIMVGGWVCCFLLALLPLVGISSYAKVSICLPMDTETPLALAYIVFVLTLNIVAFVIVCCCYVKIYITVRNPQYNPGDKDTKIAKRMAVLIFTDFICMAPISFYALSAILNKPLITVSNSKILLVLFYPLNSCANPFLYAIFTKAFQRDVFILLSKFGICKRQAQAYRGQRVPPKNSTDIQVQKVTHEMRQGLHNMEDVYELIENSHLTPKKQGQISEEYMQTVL
# Sequence of Transient receptor potential cation channel subfamily V member 1 (Homo sapiens) (Q8NER1 whole entry, looked up): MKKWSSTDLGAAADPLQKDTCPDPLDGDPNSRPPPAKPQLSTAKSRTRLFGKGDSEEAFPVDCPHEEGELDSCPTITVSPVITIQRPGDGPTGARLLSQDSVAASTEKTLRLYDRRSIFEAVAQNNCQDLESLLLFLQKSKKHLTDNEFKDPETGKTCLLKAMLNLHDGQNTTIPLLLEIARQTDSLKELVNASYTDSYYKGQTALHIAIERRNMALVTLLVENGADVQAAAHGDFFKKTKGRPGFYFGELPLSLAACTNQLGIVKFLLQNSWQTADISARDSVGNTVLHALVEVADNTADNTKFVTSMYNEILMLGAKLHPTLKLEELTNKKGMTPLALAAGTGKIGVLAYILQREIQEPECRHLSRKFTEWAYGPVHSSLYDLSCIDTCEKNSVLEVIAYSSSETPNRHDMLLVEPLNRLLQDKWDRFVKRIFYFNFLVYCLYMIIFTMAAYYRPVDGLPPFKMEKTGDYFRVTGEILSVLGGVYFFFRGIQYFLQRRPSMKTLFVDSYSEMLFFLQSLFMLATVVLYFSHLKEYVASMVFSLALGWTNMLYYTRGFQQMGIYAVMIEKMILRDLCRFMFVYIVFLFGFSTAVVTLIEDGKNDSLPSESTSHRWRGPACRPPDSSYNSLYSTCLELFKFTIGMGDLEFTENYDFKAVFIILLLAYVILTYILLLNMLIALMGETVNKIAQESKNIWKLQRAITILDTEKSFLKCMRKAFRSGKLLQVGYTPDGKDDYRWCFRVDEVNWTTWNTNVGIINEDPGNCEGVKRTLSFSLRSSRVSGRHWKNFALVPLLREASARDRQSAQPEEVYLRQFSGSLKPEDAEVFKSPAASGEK
# Sequence of Galactokinase (Homo sapiens) (P51570 whole entry, looked up): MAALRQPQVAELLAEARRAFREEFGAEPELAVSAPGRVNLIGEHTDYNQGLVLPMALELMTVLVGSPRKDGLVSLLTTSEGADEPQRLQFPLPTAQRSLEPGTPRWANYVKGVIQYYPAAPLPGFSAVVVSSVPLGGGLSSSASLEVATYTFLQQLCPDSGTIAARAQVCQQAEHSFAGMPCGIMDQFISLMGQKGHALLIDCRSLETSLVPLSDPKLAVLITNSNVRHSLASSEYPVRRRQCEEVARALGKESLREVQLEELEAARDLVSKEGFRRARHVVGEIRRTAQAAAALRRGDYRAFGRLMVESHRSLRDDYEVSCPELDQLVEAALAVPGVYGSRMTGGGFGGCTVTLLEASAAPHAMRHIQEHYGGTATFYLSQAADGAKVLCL
# Sequence of Ferritin light chain (Equus caballus) (P02791 2-175 limits assumed): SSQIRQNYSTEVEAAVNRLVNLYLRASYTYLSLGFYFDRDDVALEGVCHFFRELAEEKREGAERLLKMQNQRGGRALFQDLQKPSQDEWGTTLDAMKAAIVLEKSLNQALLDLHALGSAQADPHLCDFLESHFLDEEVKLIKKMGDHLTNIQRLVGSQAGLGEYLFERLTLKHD
smiles,measurement,setting,value
COC(=O)c1c(-c2cc(OC)c(OC)c(OC)c2)c2ccnc(OCc3ncccn3)c2c(=O)n1Cc1ccnc(C)c1,Potency,[1],3.98 µM (active)
same,Potency,[2],4.47 µM (active)
same,Potency,[3],2 µM (active)
same,Potency,[4],4.47 µM (active)
same,Potency,[5],2.51 µM (active)
same,Potency,[6],2.82 µM (active)
same,outcome,[7],inactive
same,Potency,[8],inactive
same,Potency,[9],inactive
same,Potency,[10],5.86 µM (active)
same,Potency,[11],9.28 µM (active)
same,Potency,[12],inactive
same,outcome,[13],inactive
same,outcome,[14],inactive
same,activation,[15],0.438%
same,outcome,[16],inactive
same,outcome,[17],inactive
same,Potency,[18],inactive
same,Potency,[19],inactive
same,Potency,[20],inactive
same,Potency,[21],inactive
